The record followed here is PubChem BioAssay (Tox21).

Results filed as inconclusive are left out. A call without a number means that no potency is given here. Activity calls are given as the source filed them. Calls come from the whole dose curve.

This test deals with Beta-2 adrenergic receptor (Homo sapiens) (UniProt P07550). The experiment in a line: Adrenergic beta2 receptor (ADRB2) small molecule agonists, cell-based qHTS assay (AID 1963593).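 Note: CHO cells stably overexpressing human ADRB2.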 Summed up: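 CHO cells stably over-expressing ADRB2 were plated overnight at 37C, then dosed with compounds plus a stimulation mix containing 100uM IBMX and 25uM Ro-20-1724 for 0.5hr at room temperature. cAMP was measured by HTRF competition, 1hr.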
On the technique in general: In qHTS, concentration-response curves come from the screen itself.

Beta-2 adrenergic receptor (Homo sapiens), sequence (P07550 whole entry, looked up): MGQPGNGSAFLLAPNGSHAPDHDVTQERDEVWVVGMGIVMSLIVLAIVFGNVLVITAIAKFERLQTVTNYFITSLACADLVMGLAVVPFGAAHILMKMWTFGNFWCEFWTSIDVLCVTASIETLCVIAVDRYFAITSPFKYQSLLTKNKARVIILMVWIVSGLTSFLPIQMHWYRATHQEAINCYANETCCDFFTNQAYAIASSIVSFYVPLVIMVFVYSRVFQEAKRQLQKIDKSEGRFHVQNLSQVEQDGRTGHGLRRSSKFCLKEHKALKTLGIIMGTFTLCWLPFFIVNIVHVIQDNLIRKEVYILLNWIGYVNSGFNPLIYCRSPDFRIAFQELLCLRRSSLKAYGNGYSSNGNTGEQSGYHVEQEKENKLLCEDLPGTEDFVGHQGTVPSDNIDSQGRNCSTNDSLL

Regarding `CCCC1COC(Cn2cncn2)(c2ccc(Cl)cc2Cl)O1` (stereo not drawn), the Potency result was “inactive”.

On to `N[C@@H](Cc1ccc(N(CCCl)CCCl)cc1)C(=O)O`, for which the Potency entry is “inactive”.

On to `COC(=O)c1ccccc1CS(=O)(=O)NC(=O)Nc1nc(OC)cc(OC)n1`, for which the Potency result was “inactive”.

Regarding `O=[N+]([O-])c1ccccc1`, the Potency entry is “inactive”.

As to `COCC(=O)N(c1c(C)cccc1C)N1CCOC1=O`, the Potency result was “inactive”.

On to `N#Cc1nn(-c2c(Cl)cc(C(F)(F)F)cc2Cl)c(N)c1S(=O)C(F)(F)F` (stereo not drawn), for which the Potency entry was “inactive”.

For `NNC(=S)NN`, the Potency entry is “inactive”.

Regarding `CC(C)Oc1cc(-n2nc(C(C)(C)C)oc2=O)c(Cl)cc1Cl`, the Potency entry is “inactive”.

Take `O=C(O)c1ccc(=O)[nH]c1`: the Potency entry was “inactive”.

On to `CCCCCCCCCCCCCC[P+](CCCCCC)(CCCCCC)CCCCCC`, for which the Potency result is “inactive”.

On to `O=c1[nH]c2ccccc2c(=O)o1`, for which the Potency entry was “inactive”.

As to `Nc1ccc(-c2ccc(N)c(Cl)c2)cc1Cl`, the Potency result is “inactive”.

Consider `CC(C)=CC1C(C(=O)OCc2cccc(Oc3ccccc3)c2)C1(C)C` (stereo not drawn), for which the Potency entry is “inactive”.

Take `Clc1ccc(C2(Cn3cncn3)OCCO2)c(Cl)c1`: the Potency entry is “inactive”.

In the case of `O=C(CCN1CC1)OCC(CO)(COC(=O)CCN1CC1)COC(=O)CCN1CC1`, the Potency result is “inactive”.

Take `C=CCc1ccc2c(c1)OCO2`: the Potency entry was “inactive”.

Regarding `C=CCBr`, the Potency result was “inactive”.

Turning to `NCc1cccnc1`, the Potency result was “inactive”.

Turning to `OCc1ccco1`, the Potency result was “inactive”.

Consider `C#CCOS(=O)OC1CCCCC1Oc1ccc(C(C)(C)C)cc1` (stereo not drawn), for which the Potency result is “inactive”.

As for `CCNc1nc(Cl)nc(NC(C)(C)C#N)n1`, the Potency result was “inactive”.

For `ClC1C(Cl)C(Cl)C(Cl)C(Cl)C1Cl` (stereo not drawn), the Potency entry is “inactive”.

As to `CC1=C(C(=O)Nc2ccccc2)SCCO1`, the Potency result was “inactive”.

With `O=[N+]([O-])c1ccc(Oc2ccc(Cl)cc2Cl)cc1`, the Potency result was “inactive”.

For the molecule `ClCCN1CCCC1`, the Potency result is “inactive”.

Take `OCCSSCCO`: the Potency entry is “inactive”.

On to `CC(C)OS(C)(=O)=O`, for which the Potency result was “inactive”.

Take `COC(=O)c1sccc1S(=O)(=O)NC(=O)Nc1nc(C)nc(OC)n1`: the Potency result was “inactive”.

Take `CC(C(=O)c1ccccc1)N(C)C` (stereo not drawn): the Potency result was “inactive”.

On to `O=C(Cc1ccccc1)c1ccccc1`, for which the Potency entry was “inactive”.

Turning to `CN(C)[C@@H]1C(=O)C(C(N)=O)=C(O)[C@@]2(O)C(=O)C3=C(O)c4c(O)cccc4[C@@](C)(O)[C@H]3C[C@@H]12`, the Potency entry was “inactive”.

On to `CCCCC(CC)CO[N+](=O)[O-]` (stereo not drawn), for which the Potency entry is “inactive”.

As for `Cc1cnc(C2=NC(C)(C(C)C)C(=O)N2)c(C(=O)O)c1` (stereo not drawn), the Potency result was “inactive”.

In the case of `NNC(N)=S`, the Potency entry was “inactive”.

Take `BrCCBr`: the Potency result was “inactive”.

As for `O=NN1CCOCC1`, the Potency entry was “inactive”.

As for `COc1ccc(C(CN(C)C)C2(O)CCCCC2)cc1` (stereo not drawn), the Potency entry is “inactive”.

Take `CCCCNC(=O)n1c(NC(=O)OC)nc2ccccc21`: the Potency entry was “inactive”.

For the molecule `O=c1n(Cl)c(=O)n(Cl)c(=O)n1Cl`, the Potency result is “inactive”.

`Clc1ccc(Cl)cc1`: the Potency entry is “inactive”.

With `CCC(C)(C#N)N=NC(C)(C#N)CC` (stereo not drawn), the Potency result was “inactive”.

Turning to `CC1(C)C(C=C(Cl)Cl)C1C(=O)OC(C#N)c1cccc(Oc2ccccc2)c1` (stereo not drawn), the Potency entry is “inactive”.

Regarding `CC1OC(C)OC(C)O1` (stereo not drawn), the Potency entry was “inactive”.

Turning to `Cc1cccc(N)c1C`, the Potency entry is “inactive”.

With `CCCCN(CC)c1c([N+](=O)[O-])cc(C(F)(F)F)cc1[N+](=O)[O-]`, the Potency entry is “inactive”.

As for `Cc1ccc(CCl)cc1`, the Potency result was “inactive”.

As for `CCCCCCCCOC(=O)c1ccccc1C(=O)OCCCCCCCC`, the Potency entry is “inactive”.

Turning to `O=C(Nc1ccc(Br)cc1)c1cc(Br)cc(Br)c1O`, the Potency result was “inactive”.

In the case of `O=NN(c1ccccc1)c1ccccc1`, the Potency result was “inactive”.

Take `Cc1ccc(N)c(N)c1`: the Potency result was “inactive”.

`CCOC(=O)c1ccccc1C(=O)OCC`: the Potency entry is “inactive”.

Turning to `c1ccc2c(c1)oc1ccccc12`, the Potency result is “inactive”.

Regarding `COc1c(C(C)(C)C)cc([N+](=O)[O-])c(C)c1[N+](=O)[O-]`, the Potency result was “inactive”.

Regarding `CC(C)c1cccc(C(C)C)c1O`, the Potency result was “inactive”.

As for `CCCCC(CC)C(=O)Cl` (stereo not drawn), the Potency result is “inactive”.

In the case of `[O-][Cl+2]([O-])O`, the Potency result was “inactive”.

Consider `c1ccc(-c2ccccc2)cc1`, for which the Potency entry is “inactive”.

Regarding `O=C(NCO)NCO`, the Potency entry was “inactive”.

Consider `Nc1ncc([N+](=O)[O-])s1`, for which the Potency result was “inactive”.

Take `CNC(=O)Oc1cccc2c1OC(C)(C)O2`: the Potency result is “inactive”.

Regarding `CCOP(=S)(OCC)Oc1nc(Cl)c(Cl)cc1Cl`, the Potency result was “inactive”.

For the molecule `Clc1ccc(C(c2ccc(Cl)cc2)C(Cl)(Cl)Cl)cc1`, the Potency result was “inactive”.

Regarding `COC(=O)Cc1ccccc1`, the Potency result is “inactive”.
